For 40 compounds, growth results are on record in PubChem BioAssay (NCI).

Several values for one entry are separate records, joined by “and”; a condition that tells them apart may be missing. Equal entries are not always repeated. Compounds without any hit were thinned out: in the full panel of roughly 83,000, 20% have a hit.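 Plates (96-well) were seeded with cells, treated with compound at one concentration, and incubated for 48 hours before percent growth was determined.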 Activity calls are given as the source filed them. Where a SMILES comes first, the peptide text is derived from it. [ ]: non-standard residue; d: D form. ξ: configuration not given here. ξD = NC(CC(=O)O)C(=O)O

The assay relates to OVCAR-5 ovarian. The experiment in a line: NCI-60 one-dose screen, 48 h (100 = growth as untreated, 0 = no growth, -100 = all killed). The note with it: 10 µM unless noted. The procedure: Growth inhibition of the OVCAR-5 human tumor cell line is measured as a screen for anti-cancer activity. Cells are grown in 96 well plates and exposed to the test compound for 48 hours. Compounds are tested at a single concentration, which is 10^-5 M for most compounds. The reported endpoint is percent growth (GI% or GIPRCNT), where numbers from 0 - 100% represent growth inhibition, and numbers from -100% - 0 represent cell death. For example, a value of 40 represents 60% growth inhibition. A value of 0 means no net growth occurred over the course of the experiment. A value of -40 indicates 40% of cells at the beginning of the experiment died by the end of the experiment. A value of -100 means all cells are dead at the end of the experiment.
NCI-60 Human Tumor Cell Lines Screen was performed using the standard one-dose NCI protocol, which is described in more detail at https://dtp.cancer.gov/discovery_development/nci-60/default.htm.
Compounds with GIPRCNT values below 10 were considered active. Activity score was based on GIPRCNT using the following formula: […]
Score is 0 for GIPRCNT values of 100 or above, 50 for GIPRCNT values of 0, and 100 for GIPRCNT values of -100.
For `CN(C)c1ccc(/C=C/c2cc[n+](C)c(/C=C/c3ccc(N(C)C)cc3)c2)cc1`, the growth was 21.9% (inactive). Consider `CCC(=O)c1cc([N+](=O)[O-])c(Br)s1`, for which the growth was 99% (inactive). `CCCCCC[C@@H](O)C/C=C\CCCCCCCC(=O)OCCOC`: the growth is 103% (inactive). In the case of `Nc1ccc(C(=O)/C=C/c2ccccc2)cc1`, the growth is 113% (inactive). In the case of `N#CC(I)CS(=O)(=O)c1ccccc1` (stereo not given), the growth is 106% (inactive). As to `O=C(c1ccccc1)C(O)C(Br)(CBr)c1ccccc1` (stereo not given), the growth was 99.6% (inactive). For the compound `Cn1c(-c2ccccc2)c(/C=C/C2=[N+](C)c3ccccc3C2(C)C)c2ccccc21`, the growth was 33.9% (inactive). For `NNc1ccc(Cl)cc1Cl`, the growth is 88.8% (inactive). On to `CCN1CCCC(Nc2cc(C)nc(/N=C(/N)Nc3ccc(Cl)c(Cl)c3)n2)C1` (stereo not given), for which the growth is 13% (inactive). Regarding `O=C1c2ccccc2Cc2cccc(Cl)c21`, the growth is 93.9% (inactive).

In the case of `O=C1C=CC(=O)N1c1cc(Cl)c(Cl)cc1Cl`, the growth was 117% (inactive). As to `O=C/C=C/c1ccc([N+](=O)[O-])cc1`, the growth is 107% (inactive). Under `CCOC(=O)c1[nH]c(C#N)c(C(=O)OCC)c1C` stands 102% (inactive); under `NCC(=O)NC(CC(=O)O)C(=O)O` (stereo not given) (H-Gly-[ξD]-OH), 107% (inactive). For the compound `O=C(CCl)N1c2ccccc2Sc2c1ccc1ccccc21`, the growth was 108% (inactive).

For the compound `O=C(NOC(=O)c1ccccc1)c1ccccc1`, the growth was 109% (inactive). On to `CCCCCCCCCCCC[n+]1ccc2ccccc2c1`, for which the growth was 7.35% (active).

In the case of `Cc1ccc2c(c1)sc(-c1ccc(N(C)C)cc1)[n+]2C`, the growth is 14.4% (inactive).

`O=C(c1ccc(O)c(Br)c1)c1ccc(O)c(Br)c1`: the growth is 110% (inactive). Under `CCCCCCCCCCCCCCCc1ccc(C(=O)C[n+]2ccccc2)cc1` stands -44.1% (active); under `CN1CCC(c2ccccc2)(c2ccccc2)C(=O)C1`, 86.8% (inactive); under `CCCCCCCCCCCCN1C(C)=CS/C1=C\C=C\c1scc(C)[n+]1CCCCCCCCCCCC`, 61% (inactive). As to `CCCCCCCCCCCC1=NCCCN1CCCC`, the growth is 93.4% (inactive).

Take `CC1CC(C)(C)OB(OC(C)CC(C)(C)OB2OC(C)CC(C)(C)O2)O1` (stereo not given): the growth is 103% (inactive). Regarding `Cc1nn(CCO)c(C)c1N=[N+]([O-])c1c(C)nn(CCO)c1C`, the growth was 83.6% (inactive). Regarding `O=C(O)c1ccc2c(c1)C(=O)c1ccccc1C2=O`, the growth was 101% (inactive). On to `CN(C)c1ccc(/C=C/c2nccc3ccccc23)cc1`, for which the growth was 89.4% (inactive). Next, `CCc1cccc(CC)c1N1C(=O)C=CC1=O`: 116% (inactive); `CC(O)C(O)C(O)C(O)C(O)C(=O)NNc1ccccc1` (stereo not given): 84.6% (inactive).

For the compound `CCOc1ccc2c(c1)/C(=C\C=C\C1CC(C)C3CC(OCC)CCC3N1CC)CC(C)N2CC` (stereo not given), the growth was 33.6% (inactive).

With `CC1=CC(=O)C=CC1(C)C(Cl)(Cl)Cl` (stereo not given), the growth is 101% (inactive). On to `Cc1ccc(Nc2ccc(O)c3c2C(=O)c2c(O)ccc(Nc4ccc(C)cc4)c2C3=O)cc1`, for which the growth was 106% (inactive). On to `CN=C(N)N/N=C(\c1ccccc1)c1ccc(Br)cc1`, for which the growth is 32.4% (inactive). For `CCCCCCCCCCCCCCCC[N+]1(C)CCCC1c1cccnc1` (stereo not given), the growth was 48.4% (inactive). For the compound `Cc1ccc2cccc(OC(=O)Nc3cccc(C(F)(F)F)c3)c2n1`, the growth is 83.7% (inactive). Next, `OC(c1cc(-c2ccc(C(F)(F)F)cc2)nc(C(F)(F)F)c1)C1CCCCN1` (stereo not given): 30.4% (inactive) and -33.3% (active) and 61% (inactive); `O=C(Nc1ccc(Cl)c(Cl)c1)Nc1ccccc1O`: 98.7% (inactive); `Cc1cc(N/N=C/c2ccccn2)nc2ccccc12`: 37.9% (inactive). On to `Cc1cc(C)c([I+]c2c(C)cc(C)cc2C)c(C)c1`, for which the growth is -7.26% (active).

On to `Fc1ccc(NCCS)cc1`, for which the growth was 104% (inactive).
